Data on 14 compounds can be found in ChEMBL document CHEMBL5308504, “Tm Shift (DSF) assay results for EUbOPEN Chemogenomics Library” (2023).

A word on the ΔTm: it is the change in melting temperature against a reference sample.

The target of the assay is T1, Aurora kinase A (Homo sapiens) (UniProt O14965).
T1 sequence (whole entry): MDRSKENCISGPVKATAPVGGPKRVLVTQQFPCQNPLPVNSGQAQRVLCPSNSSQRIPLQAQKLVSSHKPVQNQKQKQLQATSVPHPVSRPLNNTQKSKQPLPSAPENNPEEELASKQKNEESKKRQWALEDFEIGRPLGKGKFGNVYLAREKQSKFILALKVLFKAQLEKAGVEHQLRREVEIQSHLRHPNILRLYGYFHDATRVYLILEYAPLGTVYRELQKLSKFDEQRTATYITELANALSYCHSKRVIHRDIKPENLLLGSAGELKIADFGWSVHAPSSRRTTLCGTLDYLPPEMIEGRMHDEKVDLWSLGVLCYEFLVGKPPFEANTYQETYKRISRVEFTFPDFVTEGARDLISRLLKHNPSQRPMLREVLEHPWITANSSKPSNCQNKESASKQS
The following applies: Compound concentration 20.0 uM, Protein concentration 2.0 uM, Result type QC Liability.
As for `COc1ccc(-c2cc3c(C)nc(N)nc3n([C@H]3CC[C@H](OCCO)CC3)c2=O)cn1`, the ΔTm is -0.59 °C.
The same measure for `COc1cc(C(=O)NCCOCCOCCOCC(=O)N[C@H](C(=O)N2C[C@H](O)C[C@H]2C(=O)NCc2ccc(-c3scnc3C)cc2)C(C)(C)C)ccc1Nc1ncc(C(F)(F)F)c(Oc2cccc3c2C(=O)CC3)n1`: 1.75 °C; for `CN1CCc2cc(Nc3ncc(C(F)(F)F)c(NCc4cc[nH]n4)n3)ccc2C1`: 11.3 °C.
The same measure for `CSc1nc2c(c(=O)n(C)c(=O)n2C)n1C`: -0.13 °C; for `N[C@@H](CC(=O)O)Cn1nnc(-c2ccc(Oc3ncc(Cl)cc3F)cc2)n1`: -0.25 °C; for `CCCCc1oc2ccccc2c1C(=O)c1cc(I)c(OCCN(CC)CC)c(I)c1`: -1.66 °C.
For `CCc1nc(-c2cccc(C)c2)c(-c2ccncc2)s1`, the ΔTm was -0.09 °C.
The same measure for `Cn1cc(-c2ccc(-c3cncc(Cl)c3N3CCC4(CCNC4=O)CC3)cc2)cn1`: 1.26 °C; for `CCn1c(-c2nonc2N)nc2ccccc21`: 1.84 °C; for `O=C(Nc1ccc(C(O)(C(F)(F)F)C(F)(F)F)cc1)c1ccc(C(F)(F)F)cc1`: 0 °C.
`CC(=O)c1c(C)c2cnc(Nc3ccc(N4CCN(CCCCNC(=O)COc5cccc6c5C(=O)N(C5CCC(=O)NC5=O)C6=O)CC4)cn3)nc2n(C2CCCC2)c1=O` (centres undefined): the thermal shift (ΔTm) is -0.33 °C.
As for `CC(C)c1cnn2c(NCc3ccccc3)cc(NCCCCCCN)nc12`, the ΔTm was -1.2 °C.
The same measure for `CC(=O)c1c(C)c2cnc(Nc3ccn(C)n3)nc2n(C2CCCC2)c1=O`: 0.47 °C.
Turning to `COCc1c(-c2cc3cc(C)cc(OC)c3s2)c2c(N)ncnn2c1CN[C@@H]1CCNC1=O`, the shift in melting temperature (ΔTm) was 3.49 °C.
